Holding throughout (type): functional
Experiment [1] deals with Solute carrier family 2, facilitated glucose transporter member 1 (Homo sapiens) (UniProt P11166). Kind of experiment: ST_JUDE_LEISH: Cytotoxicity at 2uM final concentration against transgenic Leishmania Mexicana promastigotes LmGLUT1 that are glucose transport deficient and complemented with the human glucose transporter GLUT1. Activity is measured by DNA content using SYBR green in vitro.

Experiment [2] concerns the target Hexose transporter 1 (Plasmodium falciparum) (UniProt O97467). Kind of experiment: ST_JUDE_LEISH: Cytotoxicity at 2uM final concentration against transgenic Leishmania Mexicana promastigotes LmPfHT that are glucose transport deficient and complemented with the Plasmodium falciparum hexose transporter. Activity is measured by DNA content using SYBR green in vitro.

Experiment [3] concerns the target Glucose transporter (Leishmania mexicana) (UniProt O61059). Kind of experiment: ST_JUDE_LEISH: Cytotoxicity at 2uM final concentration against transgenic Leishmania Mexicana promastigotes LmGT2 that are glucose transport deficient and complemented with the L. Mexicana glucose transporter 2. Activity is measured by DNA content using SYBR green in vitro.

“And” between values parts separate entries of the source, which are not always exact repeats. Equal entries are not always repeated.

Solute carrier family 2, facilitated glucose transporter member 1 (Homo sapiens), sequence (P11166 whole entry): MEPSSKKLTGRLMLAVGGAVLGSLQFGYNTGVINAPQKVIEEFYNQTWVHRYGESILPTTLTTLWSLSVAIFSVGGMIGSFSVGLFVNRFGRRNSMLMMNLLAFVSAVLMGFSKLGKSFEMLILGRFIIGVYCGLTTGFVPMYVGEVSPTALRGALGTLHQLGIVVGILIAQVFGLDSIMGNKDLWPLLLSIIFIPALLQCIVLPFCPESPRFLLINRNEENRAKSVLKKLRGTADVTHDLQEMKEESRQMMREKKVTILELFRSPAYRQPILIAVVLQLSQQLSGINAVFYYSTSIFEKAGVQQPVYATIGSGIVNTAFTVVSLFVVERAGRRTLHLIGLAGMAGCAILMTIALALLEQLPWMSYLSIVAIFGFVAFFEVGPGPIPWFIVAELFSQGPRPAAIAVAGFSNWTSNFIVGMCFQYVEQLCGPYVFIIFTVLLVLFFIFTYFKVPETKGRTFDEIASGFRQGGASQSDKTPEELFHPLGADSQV

As usually defined, the inhibition is the drop in the measured response relative to a control, in per cent. As for `CCCN(CCC)CCOC(=O)C(OCC)(c1ccccc1)c1ccccc1`, the inhibition in experiment [1] was 1.8%; in experiment [2], 0.63%; in experiment [3] it was -0.33%.
On the same counts, the results for `CCCN(CC(=O)NCCc1ccccc1)c1ccc(C#N)c2ccccc12` are 2.23%, 1.5% and 1.66%.
Take `CN1CCC(COC(=O)C(O)(c2ccccc2)c2ccccc2)C1` (stereo not drawn): the inhibition in experiment [1] is 2.1%; in experiment [2], -0.69%; in experiment [3] it was -0.38%.
For the molecule `CC(=O)C1(c2ccccc2)CCN(CCC2(c3ccc(Cl)c(Cl)c3)CN(C(=O)CC(C)C)CCO2)CC1` (stereo not drawn), the inhibition was -0.51% in experiment [1], 0.43% in experiment [2] and -2.67% in experiment [3].
Take `Cc1[nH]c2ccc(NS(C)(=O)=O)cc2c1C1CCN(CC2CCN(C(=O)/C=C/c3ccc(Cl)c(Cl)c3)CC2)CC1`: the inhibition was -0.42% in experiment [1], 1.08% in experiment [2] and -0.21% in experiment [3].
Consider `COc1ccc(C[C@@H](C)NC[C@H](O)c2cccc(Cl)c2)cc1F`, for which the inhibition was 0.83% and 1.3% in experiment [1]; 3.32% and 5.02% in experiment [2]; 0.88% and 0.58% in experiment [3].
With `COc1ccc(C(=O)C2CC2CN2CC=C(c3c[nH]c4ccc(OC)nc34)CC2)cc1` (stereo not drawn), the inhibition in experiment [1] was 1.91%; in experiment [2], -1.74%; in experiment [3] it was 2.37%.
Turning to `CC(=O)Nc1ccc2[nH]cc(C3CCN(CC4CCN(C(=O)/C=C/c5ccc(Cl)c(Cl)c5)CC4)CC3)c2c1`, the inhibition in experiment [1] was 0.82%; in experiment [2], -0.9%; in experiment [3], 3.23%.
On the same counts, the results for `O=C(/C=C/c1ccc(Cl)c(Cl)c1)NCC1CCC(N2CCC(c3c[nH]c4ccccc34)CC2)CC1` (stereo not drawn) are 5.53%, 11.2% and 0.18%.
For `COc1ccc(CC(C)NCC(O)c2cccc(C(F)(F)F)c2)cc1` (stereo not drawn), the inhibition amounted to 9.76% in experiment [1], 8.74% in experiment [2] and 8.93% in experiment [3].
Turning to `C=C[C@H]1CN2CC[C@H]1C[C@H]2[C@H](O)c1cc(/C=C/c2ccc(F)cc2)nc2ccc(OC)cc12`, the inhibition in experiment [1] is 2.95%; in experiment [2] it was 0.72%; in experiment [3], 2.4%.
For `CC[C@H]1CN2CC[C@H]1C[C@@H]2[C@@H](O)c1cc(Cl)nc2ccc(OC)cc12`, the inhibition in experiment [1] is 11%; in experiment [2] it was 8.14%; in experiment [3], 8.37%.
On the same counts, the results for `O=C(/C=C/c1ccc(Cl)c(Cl)c1)N1CCC(CN2CCC(c3c(-c4ccccc4)[nH]c4ccccc34)CC2)CC1` are -1.32%, 1.74% and 0.62%.
On to `CCCCCCCn1c(=O)c(C(=O)Nc2c(C)cccc2C)c(O)c2ccccc21`, for which the results for the inhibition in experiment [1], in experiment [2] and in experiment [3] were 2.89%, 1.98% and 3.35%, respectively.
Take `O=C(/C=C/c1ccc(Cl)c(Cl)c1)NC1C2CCC1CC(CN1CCC(c3c[nH]c4ccccc34)CC1)C2` (stereo not drawn): the inhibition amounted to 3.31% in experiment [1], 4.24% in experiment [2] and 2.44% in experiment [3].
Regarding `Oc1ccc(Cl)cc1CN1CCC(CCOC(c2ccccc2)c2ccccc2)CC1`, the inhibition in experiment [1] was 9.61%; in experiment [2], 9.6%; in experiment [3], 7.84%.
As to `CC(C)CNCc1cccc(-c2cccc(CN(C(=O)c3cccs3)C3CCN(Cc4ccccc4)CC3)c2)c1`, the figures for the inhibition in experiment [1], in experiment [2] and in experiment [3] were 11.3%, 7.75% and 6.04%, respectively.
On the same counts, the results for `CC[C@H]1CN2CC[C@H]1C[C@H]2[C@H](O)c1cc(-c2ccccc2C)nc2ccc(OC)cc12` are 0.33%, 0.37% and -4.71%.
With `Cc1[nH]c2ccccc2c1C1CCN(CC2CCC(NC(=O)/C=C/c3ccc(Cl)c(Cl)c3)CC2)CC1` (stereo not drawn), the inhibition in experiment [1] was 6.8%; in experiment [2], 6.35%; in experiment [3], 7.15%.
Turning to `CC[C@H]1CN2CC[C@@H]1C[C@H]2[C@H](O)c1cc(N2CCOCC2)nc2ccc(OC)cc12`, the values for the inhibition in experiment [1], in experiment [2] and in experiment [3] were -1.11%, -1.44% and -2.42%, respectively.
As to `CC(=O)Nc1ccc(CN2CCC(N(C)c3cc(NC(=O)c4cccs4)ccn3)CC2)cc1`, the inhibition was -1.53% in experiment [1], 0.83% in experiment [2] and -0.48% in experiment [3].
The like results for `c1ccc2c(NCCCCCCNc3c4ccccc4nc4ccccc34)c3ccccc3nc2c1` were, in that order, 5.54%, 6.29% and 4.31%.
Consider `CC1=C(C(=O)NC2CCC(CN3CCC(c4c[nH]c5ccccc45)CC3)CC2)Cc2ccccc21` (stereo not drawn), for which the inhibition in experiment [1] was -3.48% and -2.8%; in experiment [2], 2.28% and -2.66%; in experiment [3] it was -4.68% and 10.4%.
Turning to `Cc1nc(C)c(-c2ccc(Oc3ccc(OC(F)(F)F)cc3)cc2)c(OC(=O)N(CCNC(C)C)C(C)C)c1Br`, the inhibition in experiment [1] worked out at 5.43%; in experiment [2], 8.45%; in experiment [3], 5.04%.
On the same counts, the results for `C=CCOc1ccccc1CNCC(O)c1cccc(C(F)(F)F)c1` (stereo not drawn) are 2.78%, 3.47% and 2.61%.
Take `CC[C@H]1CN2CC[C@H]1C[C@H]2[C@H](O)c1cc(-c2ccc3ccccc3c2)nc2ccc(OC)cc12`: the figures for the inhibition in experiment [1], in experiment [2] and in experiment [3] were 10%, 4.9% and 3.26%, respectively.
As for `Cc1cccc(C(=O)Nc2ccnc(N(C)C3CCN(Cc4cccc(O)c4)CC3)c2)c1`, the inhibition in experiment [1] is 3.06%; in experiment [2] it was 1.84%; in experiment [3], 3.85%.
Consider `CS(=O)(=O)Nc1ccc2[nH]cc(C3CCN(CC4CCC(NC(=O)/C=C/c5ccccc5Cl)CC4)CC3)c2c1` (stereo not drawn), for which the inhibition in experiment [1] is -1.96%; in experiment [2], 1.23%; in experiment [3] it was -0.23%.
As to `CC(=O)N(Cc1ccccc1-c1cccc(CNCCc2ccccc2)c1)C1CCN(Cc2ccccc2)CC1`, the inhibition in experiment [1] was found to be 8.96%; in experiment [2] it was 7.85%; in experiment [3] it was 7.27%.
`CC[C@H]1CN2CC[C@H]1C[C@H]2[C@H](O)c1cc(-c2ccc(OC(F)(F)F)cc2)nc2ccc(OC)cc12`: the values for the inhibition in experiment [1], in experiment [2] and in experiment [3] were 4.51%, 2.38% and 3.6%, respectively.
Take `CC(=O)N(Cc1ccccc1-c1cccc(CNCc2ccc3c(c2)OCO3)c1)C1CCN(Cc2ccccc2)CC1`: the results for the inhibition in experiment [1], in experiment [2] and in experiment [3] were 3.8%, 5.58% and 3.79%, respectively.
